Source: PubChem BioAssay (NCI)
Compounds without any hit were thinned out: in the full panel of roughly 83,000, 20% have a hit.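 The endpoint reported here, percent growth, reads 100 for growth as untreated, 0 for no net growth and -100 for all cells dead.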 Unmarked numbers belong to inactive results. The source made the active and inactive calls. How the source made its calls: active means growth percent below 10; inactive means the rest.

What was measured:
Assay in all cases: NCI-60 one-dose screen, 48 h (100 = growth as untreated, 0 = no growth, -100 = all killed)
Conditions in all cases: 10 µM unless noted
[1] = tested on: DU-145 prostate
[2] = tested on: K-562 leukemia
[3] = tested on: MALME-3M melanoma
[4] = tested on: MDA-MB-231 breast
[5] = tested on: RXF 393 renal
[6] = tested on: SF-268 CNS
[7] = tested on: SF-295 CNS
[8] = tested on: SF-539 CNS
[9] = tested on: UACC-257 melanoma
[10] = tested on: M14 melanoma
[11] = tested on: HCT-15 colon
[12] = tested on: HT29 colon
[13] = tested on: SNB-75 CNS
[14] = tested on: SNB-19 CNS
[15] = tested on: U251 CNS
[16] = tested on: PC-3 prostate
[17] = tested on: SK-MEL-5 melanoma
[18] = tested on: UACC-62 melanoma
[19] = tested on: LOX IMVI melanoma
[20] = tested on: SK-MEL-28 melanoma

| Compound | growth [1] | growth [2] | growth [3] | growth [4] | growth [5] | growth [6] | growth [7] | growth [8] | growth [9] | growth [10] | growth [11] | growth [12] | growth [13] | growth [14] | growth [15] | growth [16] | growth [17] | growth [18] | growth [19] | growth [20] |
| --- | --- | --- | --- | --- | --- | --- | --- | --- | --- | --- | --- | --- | --- | --- | --- | --- | --- | --- | --- | --- |
| COc1cc(C(=O)C(=O)c2cc(OC)c(O)c(OC)c2)cc(OC)c1O | 119% | 122% | 103% | 97.2% | 104% | 99.3% | 109% | 97.1% | 98.3% | 104% | 103% | 103% | 91.6% | 99.8% | 98.4% | 112% | 104% | 89.8% | 97% | 107% |
| CCCCCCCCNc1cc2c3c(c1)CCCN3CCC2 | -2.64% (active) | 18.8% | 48.5% | 6.88% (active) | 29.1% | 18.3% | 14% | 8.74% (active) | -11.6% (active) | 30.3% | 17.9% | -9.19% (active) | 35.9% | 17.5% | 15.5% | -0.993% (active) | -71.8% (active) | 27.8% | 2.21% (active) | 48.9% |
| COc1ccc(C2C3=C(COC3=O)N(CCO)c3cc4c(cc32)OCCO4)cc1OC (stereo not given) | 14.6% | 27.6% | 41.7% | 56.8% | 5.27% (active) | 51.7% | 3.18% (active) | -2.02% (active) | 44.1% | 13.6% | 31.3% | 4.76% (active) | -8.37% (active) | 37.4% | 26.4% | 23.8% | 21% | 18.1% | 42.1% | 48.7% |
| Cn1cccc1/C=C1\C(=O)Nc2ccccc21 | 110% | 98.9% | 94.8% | 67.4% | 103% | 92.3% | 100% | 99.5% | 98% | 96.6% | 50.9% | 103% | 90.3% | 90.4% | 97.7% | 94.2% | 56.6% | 90.6% | 87.2% | 112% |
| Cc1cc(F)ccc1S(=O)(=O)Nc1cc(-c2c(O)ccc3ccccc23)c(O)c2ccccc12 | 41.7% | 14.8% | 15.3% | 22.7% | 27.1% | 34.9% | 41.8% | 6.5% (active) | 30.2% | 18.2% | 10.7% | 52.8% | 46.2% | 37.4% | 18.6% | 15.5% | -63.6% (active) | 2.8% (active) | 16% | 29.4% |
| Cc1ccccc1OCC(O)COc1ccccc1C | 120% | 114% | 88.5% | 103% | 80.5% | 99.4% | 98.5% | 95.9% | 89.2% | 98.5% | 79.1% | 103% | 112% | 94.9% | 86.1% | 94.8% | 93.6% | 81.9% | 97.6% | 101% |
| CNC(=O)c1c(NC(=O)c2ccc(C(C)(C)C)cc2)sc2c(CN(C)C)c(O)ccc12 | 24.7% | -29.3% (active) | -88.9% (active) | -44.8% (active) | 36.2% | 3.83% (active) | -80.6% (active) | -71.1% (active) | -56.4% (active) | -72.3% (active) | -77.3% (active) | 0.0225% (active) | 94.9% | 0.882% (active) | -29.9% (active) | -23.3% (active) | -29.5% (active) | -85.9% (active) | -88.5% (active) | -89.1% (active) |
| Cc1cc(C(=O)Nc2cc(Nc3ncccc3-c3ncnc4nc[nH]c34)ccc2F)cc(C(F)(F)F)c1 | 74.8% | 4.38% (active) | 108% | 22.9% | 100% | 67.3% | 78.4% | 21.4% | 10.7% | 5.2% (active) | 60.1% | 20.8% | 59.4% | 74.4% | 57.3% | 72.2% | 29.2% | -2.36% (active) | 1.22% (active) | 10.3% |
| CCCCN1C(=O)/C(=c2\sc3n(c2=O)NC2C(N=3)N(CC)C(=O)N2CC)c2ccccc21 (stereo not given) | 20.6% | 14.6% | 57.6% | 34.6% | -0.314% (active) | 48.6% | 69.7% | 13.5% | 31% | 25.3% | 33.5% | 16% | 11.2% | 61.9% | 33.8% | 45.1% | 55% | 37.4% | 47.6% | 65.6% |
| O=c1nc(Nc2nc3ccccc3s2)[nH]c(=O)c2ccccc12 | 106% | 95.9% | 99.7% | 98.3% | 98.1% | 102% | 99.3% | 97.5% | 107% | 101% | 99.2% | 108% | 76.5% | 95.6% | 98.6% | 105% | 99.6% | 99% | 95.7% | 110% |
| COCCCOc1cc(C[C@@H](C[C@H](N)[C@@H](O)C[C@H](C(=O)NCC(C)(C)C(N)=O)C(C)C)C(C)C)ccc1OC | 124% | 103% | 109% | 102% | 104% | 117% | 93% | 103% | 104% | 109% | 111% | 106% | 88.4% | 106% | 98.7% | 90.7% | 106% | 102% | 95% | 104% |
| COC(=O)Cc1nc(C#N)c(N(C)C)o1 | 112% | 91.1% | 105% | 100% | 106% | 94.8% | 100% | 99% | 95.7% | 103% | 99.4% | 106% | 78.5% | 96.1% | 98.8% | 99.4% | 102% | 87.6% | 97.7% | 104% |
| CC1(C)OC(=O)C(=Cc2cccc(Br)c2)C(=O)O1 | 112% | 98.6% | 108% | 107% | 96.4% | 102% | 102% | 108% | 85.8% | 109% | 108% | 92.9% | 94.4% | 105% | 92.9% | 89.5% | 94.8% | 101% | 101% | 119% |
| CSCCC(NC(=O)c1ccccc1)C(=O)N/N=C1\S/C(=C/c2ccc(Cl)cc2)C(=O)N1C (stereo not given) | 75.1% | 41.6% | 83.3% | 75.6% | 75.5% | 74.1% | 75.2% | 93.5% | 89.8% | 86.6% | 96.4% | 91.4% | 57.8% | 68.1% | 64.2% | 84.9% | 82.9% | 91.1% | 89.3% | 85.9% |
| COc1ccc2nc3ccccc3c(NCc3ccc(F)cc3)c2c1 | 16.5% | 1.95% (active) | -5.2% (active) | 16.7% | -18.9% (active) | 34.6% | 14.4% | 3.85% (active) | -11.1% (active) | 15.3% | 4.11% (active) | 0.209% (active) | 23.8% | 17.7% | 22.1% | 17.1% | -6.56% (active) | 39.1% | -66.7% (active) | 35.3% |
| O=C1C(Cl)=C(NCCN2CCOCC2)C(=O)c2ncccc21 | -88.5% (active) | -33.5% (active) | -79.3% (active) | 18.6% | -27.5% (active) | 11% | -40.5% (active) | -85.8% (active) | -92.8% (active) | -85.9% (active) | -38% (active) | -27.6% (active) | 88.3% | 17.3% | 29.6% | 38.1% | -94.1% (active) | -51.2% (active) | -57.3% (active) | -84.3% (active) |
